Seven compounds from ChEMBL document CHEMBL1961873, “Compounds: GSK PKIS; Assays: Nanosyn kinase panel” (2012) can be followed below.

Experiment [1] deals with RAC-alpha serine/threonine-protein kinase (Homo sapiens) (UniProt P31749). The following applies: at 0.1 µM.
For experiment [2] the target is unchanged. Conditions: at 1 µM.
In experiment [3] the target is RAC-beta serine/threonine-protein kinase (Homo sapiens) (UniProt P31751). The following applies: at 0.1 µM.
The target is the same in experiment [4]. The following applies: at 1 µM.
Experiment [5] addresses RAC-gamma serine/threonine-protein kinase (Homo sapiens) (UniProt Q9Y243). Conditions: at 0.1 µM.
Experiment [6] has the same target. Conditions: at 1 µM.
Experiment [7] has as its target G protein-coupled receptor kinase 6 (Homo sapiens) (UniProt P43250). Conditions: at 0.1 µM.
The target is the same in experiment [8]. Conditions: at 1 µM.
The target of experiment [9] is T1, Rhodopsin kinase GRK7 (Homo sapiens) (UniProt Q8WTQ7).
T1 sequence (whole entry): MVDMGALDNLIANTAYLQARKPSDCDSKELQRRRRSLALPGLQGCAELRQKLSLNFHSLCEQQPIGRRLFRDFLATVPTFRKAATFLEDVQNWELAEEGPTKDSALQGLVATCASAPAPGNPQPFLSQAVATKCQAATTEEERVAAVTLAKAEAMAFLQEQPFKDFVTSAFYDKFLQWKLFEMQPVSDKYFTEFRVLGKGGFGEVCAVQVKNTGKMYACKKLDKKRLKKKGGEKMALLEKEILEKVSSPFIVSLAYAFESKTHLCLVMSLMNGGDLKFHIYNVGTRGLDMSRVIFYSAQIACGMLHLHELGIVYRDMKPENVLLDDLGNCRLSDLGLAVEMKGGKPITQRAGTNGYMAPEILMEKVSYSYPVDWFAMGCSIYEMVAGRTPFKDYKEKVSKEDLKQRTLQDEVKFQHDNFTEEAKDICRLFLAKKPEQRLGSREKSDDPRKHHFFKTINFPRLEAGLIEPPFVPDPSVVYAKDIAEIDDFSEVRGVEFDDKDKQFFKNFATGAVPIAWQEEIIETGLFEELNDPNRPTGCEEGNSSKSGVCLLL
Conditions: at 0.1 µM.

The target of experiment [10] is T1, Rhodopsin kinase GRK7 (Homo sapiens). The following applies: at 1 µM.
The target of experiment [11] is Serine/threonine-protein kinase MRCK alpha (Homo sapiens) (UniProt Q5VT25). The following applies: at 0.1 µM.
Chain of Serine/threonine-protein kinase MRCK alpha (Homo sapiens) (Q5VT25 whole entry): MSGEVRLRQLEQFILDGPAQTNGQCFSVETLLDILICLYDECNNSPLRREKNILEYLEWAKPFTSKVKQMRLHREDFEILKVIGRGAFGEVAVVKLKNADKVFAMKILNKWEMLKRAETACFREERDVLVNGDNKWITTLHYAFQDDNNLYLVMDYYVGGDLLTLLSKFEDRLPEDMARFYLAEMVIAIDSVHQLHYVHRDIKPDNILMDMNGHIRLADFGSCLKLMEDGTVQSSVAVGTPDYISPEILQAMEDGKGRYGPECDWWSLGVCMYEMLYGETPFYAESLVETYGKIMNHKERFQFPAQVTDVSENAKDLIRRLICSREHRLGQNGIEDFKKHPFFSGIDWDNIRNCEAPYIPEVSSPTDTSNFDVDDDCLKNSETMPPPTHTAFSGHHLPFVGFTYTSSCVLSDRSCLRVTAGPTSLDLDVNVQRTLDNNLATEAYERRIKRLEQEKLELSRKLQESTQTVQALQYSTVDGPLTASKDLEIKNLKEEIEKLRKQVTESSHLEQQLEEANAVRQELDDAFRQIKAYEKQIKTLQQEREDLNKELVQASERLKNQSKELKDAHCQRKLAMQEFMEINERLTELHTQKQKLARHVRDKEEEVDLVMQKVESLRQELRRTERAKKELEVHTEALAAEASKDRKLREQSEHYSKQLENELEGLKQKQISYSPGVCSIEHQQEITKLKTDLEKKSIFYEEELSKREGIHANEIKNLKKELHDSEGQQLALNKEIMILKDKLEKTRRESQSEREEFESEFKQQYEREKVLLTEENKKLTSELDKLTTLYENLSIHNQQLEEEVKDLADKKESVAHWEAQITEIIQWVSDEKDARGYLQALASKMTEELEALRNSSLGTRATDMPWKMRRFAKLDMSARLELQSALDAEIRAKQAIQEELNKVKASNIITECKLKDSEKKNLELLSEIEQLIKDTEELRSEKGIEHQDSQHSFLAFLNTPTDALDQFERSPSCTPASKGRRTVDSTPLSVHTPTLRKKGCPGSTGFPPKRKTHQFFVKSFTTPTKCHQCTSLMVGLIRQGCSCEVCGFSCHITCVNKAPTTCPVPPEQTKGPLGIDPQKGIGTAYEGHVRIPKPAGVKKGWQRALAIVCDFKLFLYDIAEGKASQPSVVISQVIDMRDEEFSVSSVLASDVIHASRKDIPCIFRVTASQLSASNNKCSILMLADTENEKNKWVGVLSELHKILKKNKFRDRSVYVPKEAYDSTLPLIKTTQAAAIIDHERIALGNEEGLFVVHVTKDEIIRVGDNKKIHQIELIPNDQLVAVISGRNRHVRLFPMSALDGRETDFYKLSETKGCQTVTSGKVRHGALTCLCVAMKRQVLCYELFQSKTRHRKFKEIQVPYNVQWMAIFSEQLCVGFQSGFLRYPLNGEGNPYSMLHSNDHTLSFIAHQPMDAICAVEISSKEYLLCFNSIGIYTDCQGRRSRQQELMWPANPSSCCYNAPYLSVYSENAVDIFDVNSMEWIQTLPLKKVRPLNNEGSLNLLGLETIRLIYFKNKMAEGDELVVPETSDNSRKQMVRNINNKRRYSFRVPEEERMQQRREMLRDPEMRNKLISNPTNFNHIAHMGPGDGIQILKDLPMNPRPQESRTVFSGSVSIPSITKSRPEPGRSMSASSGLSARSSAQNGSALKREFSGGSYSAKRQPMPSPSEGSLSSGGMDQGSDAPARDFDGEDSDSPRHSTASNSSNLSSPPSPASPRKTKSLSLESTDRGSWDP
Experiment [12] has the same target. Conditions: at 1 µM.
In experiment [13] the target is Serine/threonine-protein kinase MRCK beta (Homo sapiens) (UniProt Q9Y5S2). The following applies: at 0.1 µM.
The target is the same in experiment [14]. Conditions: at 1 µM.
The target in experiment [15] is Ribosomal protein S6 kinase alpha-5 (Homo sapiens) (UniProt O75582). Conditions: at 0.1 µM.
For experiment [16] the target is unchanged. Conditions: at 1 µM.
For experiment [17], the target named is Ribosomal protein S6 kinase alpha-4 (Homo sapiens) (UniProt O75676). The following applies: at 0.1 µM.
Chain of Ribosomal protein S6 kinase alpha-4 (Homo sapiens) (O75676 whole entry, looked up): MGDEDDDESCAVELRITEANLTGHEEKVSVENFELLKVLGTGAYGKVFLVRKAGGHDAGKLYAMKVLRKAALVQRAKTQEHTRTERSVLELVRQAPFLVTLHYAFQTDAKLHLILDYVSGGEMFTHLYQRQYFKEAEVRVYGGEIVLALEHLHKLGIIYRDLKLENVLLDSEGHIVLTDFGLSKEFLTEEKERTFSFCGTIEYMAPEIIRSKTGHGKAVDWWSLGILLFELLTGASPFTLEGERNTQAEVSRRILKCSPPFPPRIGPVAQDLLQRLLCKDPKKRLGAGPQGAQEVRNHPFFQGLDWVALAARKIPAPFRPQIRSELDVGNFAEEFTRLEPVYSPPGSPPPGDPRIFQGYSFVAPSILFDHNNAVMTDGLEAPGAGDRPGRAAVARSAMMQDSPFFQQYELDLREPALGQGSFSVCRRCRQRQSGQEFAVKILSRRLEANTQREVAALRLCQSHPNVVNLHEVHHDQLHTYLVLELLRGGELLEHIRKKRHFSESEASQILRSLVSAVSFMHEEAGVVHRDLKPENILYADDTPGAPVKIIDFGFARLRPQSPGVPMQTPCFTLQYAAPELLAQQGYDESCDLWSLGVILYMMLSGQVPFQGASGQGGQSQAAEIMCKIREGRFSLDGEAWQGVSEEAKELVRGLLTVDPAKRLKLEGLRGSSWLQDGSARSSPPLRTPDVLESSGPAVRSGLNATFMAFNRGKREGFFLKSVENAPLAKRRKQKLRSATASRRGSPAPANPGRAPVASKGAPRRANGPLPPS
Experiment [18] has the same target. Conditions: at 1 µM.
Experiment [19] addresses Ribosomal protein S6 kinase beta-1 (Homo sapiens) (UniProt P23443). The following applies: at 0.1 µM.
Experiment [20] has the same target. Conditions: at 1 µM.

Each structure is given as a SMILES string.

Chain of RAC-beta serine/threonine-protein kinase (Homo sapiens) (P31751 whole entry): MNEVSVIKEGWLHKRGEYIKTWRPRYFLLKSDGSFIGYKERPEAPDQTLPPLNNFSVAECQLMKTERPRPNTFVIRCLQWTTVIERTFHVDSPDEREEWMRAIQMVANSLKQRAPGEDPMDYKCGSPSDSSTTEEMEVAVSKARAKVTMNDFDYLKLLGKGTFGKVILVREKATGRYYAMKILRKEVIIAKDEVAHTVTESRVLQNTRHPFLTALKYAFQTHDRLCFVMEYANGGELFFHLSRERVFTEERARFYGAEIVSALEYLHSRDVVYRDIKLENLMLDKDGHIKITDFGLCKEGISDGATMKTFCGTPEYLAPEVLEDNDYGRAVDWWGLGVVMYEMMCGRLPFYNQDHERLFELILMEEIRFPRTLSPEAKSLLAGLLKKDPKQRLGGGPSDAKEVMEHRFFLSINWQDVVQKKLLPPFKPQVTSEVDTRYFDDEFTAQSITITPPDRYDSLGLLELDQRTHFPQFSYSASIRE
Chain of Ribosomal protein S6 kinase beta-1 (Homo sapiens) (P23443 whole entry, looked up): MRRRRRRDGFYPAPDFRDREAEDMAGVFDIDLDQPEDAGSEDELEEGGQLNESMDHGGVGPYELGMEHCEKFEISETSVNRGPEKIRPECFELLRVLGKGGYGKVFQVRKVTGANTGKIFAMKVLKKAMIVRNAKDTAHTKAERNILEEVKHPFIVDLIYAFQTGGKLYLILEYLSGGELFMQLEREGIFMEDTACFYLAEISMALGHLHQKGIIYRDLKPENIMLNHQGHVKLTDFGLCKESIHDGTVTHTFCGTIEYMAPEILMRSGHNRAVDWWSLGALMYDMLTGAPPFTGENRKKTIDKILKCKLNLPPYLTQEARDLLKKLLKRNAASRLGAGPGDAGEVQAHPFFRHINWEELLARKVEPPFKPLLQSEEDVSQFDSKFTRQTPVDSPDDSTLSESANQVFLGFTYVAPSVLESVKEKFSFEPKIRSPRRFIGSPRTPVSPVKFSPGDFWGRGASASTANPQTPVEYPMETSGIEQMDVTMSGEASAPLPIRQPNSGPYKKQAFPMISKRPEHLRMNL
Chain of RAC-alpha serine/threonine-protein kinase (Homo sapiens) (P31749 whole entry): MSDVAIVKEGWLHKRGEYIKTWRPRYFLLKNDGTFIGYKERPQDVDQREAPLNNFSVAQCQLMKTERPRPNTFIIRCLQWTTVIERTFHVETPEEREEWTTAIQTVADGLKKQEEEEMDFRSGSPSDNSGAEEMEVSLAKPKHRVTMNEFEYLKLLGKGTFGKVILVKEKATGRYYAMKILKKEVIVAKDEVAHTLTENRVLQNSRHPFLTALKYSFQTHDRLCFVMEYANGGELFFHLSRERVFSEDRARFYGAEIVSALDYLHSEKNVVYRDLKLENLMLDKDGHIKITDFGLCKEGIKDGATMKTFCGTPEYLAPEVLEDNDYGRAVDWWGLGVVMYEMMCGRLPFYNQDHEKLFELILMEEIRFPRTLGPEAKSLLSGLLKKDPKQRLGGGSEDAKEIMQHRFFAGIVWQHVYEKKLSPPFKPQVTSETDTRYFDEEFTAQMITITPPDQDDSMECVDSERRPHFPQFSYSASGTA
Chain of RAC-gamma serine/threonine-protein kinase (Homo sapiens) (Q9Y243 whole entry): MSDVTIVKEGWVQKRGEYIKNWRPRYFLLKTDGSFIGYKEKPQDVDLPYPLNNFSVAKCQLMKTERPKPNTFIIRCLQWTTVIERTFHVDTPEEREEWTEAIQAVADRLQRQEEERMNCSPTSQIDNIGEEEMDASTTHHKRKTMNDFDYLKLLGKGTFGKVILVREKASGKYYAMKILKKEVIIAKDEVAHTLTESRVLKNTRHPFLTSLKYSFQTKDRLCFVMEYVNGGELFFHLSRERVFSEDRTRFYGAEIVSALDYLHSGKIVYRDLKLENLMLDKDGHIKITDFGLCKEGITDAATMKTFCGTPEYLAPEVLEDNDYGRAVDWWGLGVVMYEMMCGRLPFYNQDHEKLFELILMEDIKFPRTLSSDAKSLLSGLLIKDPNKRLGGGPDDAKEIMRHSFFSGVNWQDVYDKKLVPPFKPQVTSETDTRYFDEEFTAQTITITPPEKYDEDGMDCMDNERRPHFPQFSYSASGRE
Chain of G protein-coupled receptor kinase 6 (Homo sapiens) (P43250 whole entry, looked up): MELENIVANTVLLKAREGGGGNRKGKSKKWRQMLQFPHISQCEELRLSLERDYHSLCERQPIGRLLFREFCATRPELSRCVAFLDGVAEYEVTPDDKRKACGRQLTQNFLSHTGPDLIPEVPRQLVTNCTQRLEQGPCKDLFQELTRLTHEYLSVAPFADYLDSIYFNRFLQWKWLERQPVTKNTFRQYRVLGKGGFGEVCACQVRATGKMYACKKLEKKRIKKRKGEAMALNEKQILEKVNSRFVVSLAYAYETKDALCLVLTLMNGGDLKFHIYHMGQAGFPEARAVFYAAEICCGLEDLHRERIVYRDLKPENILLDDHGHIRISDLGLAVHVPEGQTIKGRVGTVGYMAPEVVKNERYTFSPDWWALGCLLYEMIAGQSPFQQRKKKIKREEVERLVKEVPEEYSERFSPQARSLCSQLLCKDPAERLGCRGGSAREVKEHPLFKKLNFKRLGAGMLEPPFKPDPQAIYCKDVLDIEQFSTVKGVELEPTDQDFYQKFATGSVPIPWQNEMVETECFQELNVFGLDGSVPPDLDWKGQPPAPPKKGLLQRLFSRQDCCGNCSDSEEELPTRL

For the compound `Fc1ccc(-c2nn3ncccc3c2-c2ccnc(Nc3ccc4c(c3)OCCO4)n2)cc1`, the inhibition in experiment [1] worked out at 0.05%; in experiment [2], 0.97%; in experiment [3], 1.99%; in [4], 1.14%; in experiment [5], 0.88%; in [6] it was 1.56%. In addition, the inhibition in experiment [7] was found to be 2.14%; in [8], 1.87%; in [9], 1.38%; in experiment [10] it was 5.57%; in [11], 1.99%; in experiment [12] it was 20.4%. Also, the inhibition in experiment [13] was -0.17%; in experiment [14], 1.27%; in experiment [15] it was 2.73%; in experiment [16], 2.22%; in experiment [17], 0.67%; in experiment [18], 3.9%. Also, the values for the inhibition in experiment [19] and in experiment [20] were 1.73% and 2.69%, respectively.

`CN1CCC(n2cnc(-c3ccc(F)cc3)c2-c2ccnc(N)n2)CC1`: the inhibition was 0.24% in experiment [1]; 0.29% in experiment [2]; 0.39% in [3]; 0.66% in experiment [4]; 2.57% in experiment [5]; 2.05% in experiment [6]. The inhibition in experiment [7] stood at 1.6%; in experiment [8] it was 2.25%; in experiment [9] it was 3.11%; in experiment [10] it was 5.7%; in experiment [11], 1.47%; in experiment [12] it was 1.4%. Further, the inhibition is -1.13% in experiment [13]; 1.3% in experiment [14]; 0.55% in [15]; 2.23% in experiment [16]; 0.42% in experiment [17]; 3.67% in [18]. Moreover, the inhibition was -0.73% in [19] and 1.36% in experiment [20].

With `COc1ccc(CNC(=O)c2ccc(-c3cc(-c4nnc(C)o4)ccc3C)cc2)cc1`, the inhibition in [1] amounted to 0.11%; in experiment [2] it was 0.4%; in experiment [3], 0.92%; in experiment [4], 1.2%; in experiment [5], 0.06%; in experiment [6] it was 0.12%. Also, the inhibition in [7] is 6.21%; in experiment [8], 16.4%; in experiment [9], 2.86%; in experiment [10], 10.6%; in experiment [11], 2.98%; in [12] it was 6.58%. Also, the inhibition was 2.16% in [13]; 2.99% in experiment [14]; 9.25% in experiment [15]; 9.58% in experiment [16]; 3.89% in experiment [17]; 4.66% in [18]. Besides, the inhibition in experiment [19] turned out to be 1.64%; in [20], 2.15%.

On to `COc1cccc(-n2ncc3c(N/N=C/c4ccc(F)cc4)ncnc32)c1`, for which the inhibition came to 0.98% in experiment [1]; 0.49% in experiment [2]; 2% in [3]; 1.56% in experiment [4]; 1.42% in experiment [5]; 0.92% in experiment [6]. The inhibition in experiment [7] is 5.53%; in [8], 7.7%; in experiment [9], 3.44%; in [10] it was 19.5%; in experiment [11], -0.63%; in experiment [12] it was 1.53%. Further, the inhibition in experiment [13] was -0.45%; in experiment [14], 0.66%; in experiment [15], 4.05%; in experiment [16], 4.15%; in [17], 2.78%; in [18], 4.13%. The inhibition in [19] was determined as 1.73%; in [20], 3.51%.

In the case of `c1ccc(COc2ccc(Nc3ncnc4ccc(-c5ccco5)cc34)cc2)cc1`, the inhibition was 0.02% in [1]; 0.01% in [2]; -0.87% in experiment [3]; 0.43% in [4]; 0.39% in [5]; 2.23% in experiment [6]. Further, the inhibition was -0.04% in experiment [7]; 4.75% in experiment [8]; 5.57% in experiment [9]; 5.11% in [10]; -3.21% in [11]; -2.24% in experiment [12]. The inhibition in experiment [13] is 0.9%; in [14], -0.9%; in [15] it was 0.07%; in [16], -1.17%; in [17], 2.09%; in [18], 1.67%. The inhibition in experiment [19] came out at 0.5%; in experiment [20], 0.07%.

In the case of `O=S(=O)(CCNCc1ccc(-c2ccc3ncnc(Nc4ccc(OCc5cccc(F)c5)c(Cl)c4)c3c2)o1)c1ccccc1`, the inhibition was 1.7% in experiment [1]; 1.71% in experiment [2]; 2.21% in experiment [3]; 3.29% in experiment [4]; 0.84% in experiment [5]; 3.13% in [6]. For the same compound, the inhibition is 1.68% in experiment [7]; 1.4% in experiment [8]; 8.83% in experiment [9]; 2.27% in experiment [10]; -4.06% in experiment [11]; 0.31% in [12]. For the same compound, the inhibition was 0.71% in [13]; -0.02% in experiment [14]; 4.86% in experiment [15]; 4.66% in experiment [16]; 3.43% in [17]; 3.05% in experiment [18]. Further, the inhibition stood at 1.88% in [19] and 2.98% in experiment [20].

Consider `Fc1cccc(COc2ccc(Nc3ncnc4sc(-c5ccco5)cc34)cc2Cl)c1`, for which the inhibition came to 0.99% in experiment [1]; 0.75% in [2]; 0.95% in experiment [3]; 1.84% in experiment [4]; 0.12% in [5]; 50.3% in experiment [6]. Besides, the inhibition was 2.57% in experiment [7]; 11.6% in experiment [8]; 11.4% in experiment [9]; 43.4% in experiment [10]; -3.73% in [11]; -2.22% in experiment [12]. For the same compound, the inhibition in [13] was -0.66%; in [14], -0.82%; in experiment [15], 8.97%; in experiment [16], 7.53%; in [17], 2.45%; in experiment [18], 1.61%. Further, the inhibition in [19] is 1.01%; in experiment [20], 1.47%.
